Screens as filed in PubChem.
An excerpt weighted towards active compounds, which were near 21% of everything screened.
Pf growth 48h: inhibits P. falciparum growth in the first generation, 48 h | P. falciparum luciferase growth in erythrocytes, 48 h | Potency, µM (series often up to 28.7 µM), for the others: at the top dose activity change, negative = inhibition, most hits filed as inhibitors | hit rate 5.9% among 310,000 | AID 504832; also: potency is read from the fitted curve at half-maximal effect; % is scaled to controls: 0 for no effect and ±100 for the full control effect
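A one-generation exposure of luciferase-tagged malaria parasites in RPMI 1640/Albumax erythrocyte culture, 37 C and 5% CO2. Inhibition is inferred from decreased luminescence after adding detection reagent.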
SARS PLP yeast: SARS-CoV PLP inhibition in yeast | S. cerevisiae expressing SARS-CoV PLpro, growth rescue | hit rate 0.19% among 330,000 | Potency, µM (series often up to 32.9 µM), without a hit: at the highest dose activity, positive = growth rescue, most hits filed as activators; calls by dose curve; also: potency is read from the fitted curve at half-maximal effect; 0% is about no effect; nearly all actives have a fitted effect of over 55% in size
NS1 function inh: blocks influenza NS1 protein function | hit rate 0.4% among 270,000 | Potency, µM (doses to about 46.1 µM), inactives show top-dose activity, positive = more growth; calls by dose curve; also: potency is read from the fitted curve at half-maximal effect; actives are rising curves; nearly all actives have a fitted effect of over 50% in size
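S. cerevisiae expressing influenza A NS1, grown in glucose, washed, then diluted 1:100 into pH 6.0 -URA galactose medium with 23 nl compound. Growth recovery read as OD600; NS1-free strain serves as control.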
Shiga toxin inh: blocks Shiga toxin action in Vero cells | Vero cells, Shiga toxin protein synthesis inhibition reporter | inhibition, % at 38.7 µM | hit rate 9.2% among 290,000 | AID 2315; in the data active = inhibition mostly above about 28%, no sharp cut-off; inactive = mostly below about 43%; also: 0% is about no effect
Cycloheximide cs: affects cycloheximide protein synthesis inhibition readout, counter-screen; cell reporter, cycloheximide protein synthesis inhibition counterscreen; max response, %; hit rate 12% among 300,000; AID 2314; in the data active = max response mostly above about 13%, no sharp cut-off; inactive = mostly below about 14%; also: read at 38.3 µM for the half of the compounds with a filed dose; 0% is about no effect
Pf growth 96h: inhibits malaria parasite growth, 96 h; P. falciparum luciferase reporter growth, 96 h; AID 504834; hit rate 6.9% among 320,000; Potency, µM (titrated, usually from 28.7 µM), inactives show at the highest dose activity change, negative = inhibition, hits mostly inhibitors; also: potency is read from the fitted curve at half-maximal effect; % is scaled to controls: 0 for no effect and ±100 for the full control effect
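P. falciparum expressing integrated firefly luciferase grown in erythrocytes (2% hematocrit, 0.05% parasitemia final) with compounds for 96 hours at 37 C, 5% CO2. Growth inhibition read as loss of luminescence after adding luciferase detection reagent.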
An asterisk follows results filed as active; ? = inconclusive; . = no result given. Unless noted, calls follow the shape of the dose curve; as a rule, active = well fitted inhibition curve with a large enough effect; inconclusive = small, poorly fitted or top-dose-only effect, or another doubt; inactive = no such curve, though single readings can be large or run the other way.

SMILES	Pf growth 48h	SARS PLP yeast	NS1 function inh	Shiga toxin inh	Cycloheximide cs	Pf growth 96h
CC(=O)Nc1cccc(NC(=O)c2cc3ccccc3o2)c1	.	0%	-7%	49	33*	188%
COc1ccccc1C(=O)NC(=S)NNC(=O)c1sc2ccccc2c1Cl	26%	-27%	25%	3	13	?
COC(=O)CN1C(=O)Nc2ccc(Br)cc2C1c1ccccc1Cl (configuration not stated)	.	-7%	16%	-17	1	.
O=C(c1cc2ccccc2oc1=O)N(Cc1ccc2c(c1)OCO2)Cc1ccco1	-7%	-5%	-21%	110*	8	4%
Cc1ccccc1NCN1C(=O)C2CCC(C)(C1=O)C2(C)C (configuration not stated)	20%	1%	-1%	3	-4	22%
CNCc1nc2ccccc2[nH]1	20%	0%	4%	7	0	?
Cc1ccc(C)c(OCC(=O)Nc2ccccc2C(=O)N2CCOCC2)c1	?	-1%	-8%	-6	-4	-27%
O=C(Nc1ccc(F)cc1)NC1CCCCC1	84%	-21%	-8%	79*	37*	.
CC(=O)Nc1ccccc1C(=O)OCC(=O)c1ccc2c(c1)OCCO2	166%	6%	9%	98*	32*	39%
COn1c(=O)c(-c2cccs2)[n+]([O-])c2ccccc21	49%	-4%	-91%	49	20*	57%
Cc1cccc(Nc2nnc(SCC(=O)c3ccc(O)cc3O)s2)c1	-26%	3%	-7%	27	19	?
COC(=O)c1cc(CNC(=O)c2cccc(Cl)c2Cl)ccc1OC	40%	12%	0%	-6	0	26%
Cc1cccc(C)c1NC(=O)COc1ccc2c(C)c(Cc3ccccc3)c(=O)oc2c1C	-27%	-12%	-3%	-9	-2	20%
CCCN1C=CC(=C/C=C(\C#N)C(=O)OCC)C=C1	93%	3%	14%	93*	28*	107%
COc1ccccc1S(=O)(=O)CC(O)COc1ccc(C#N)cc1 (configuration not stated)	22%	0%	9%	24	12	22%
O=C(COC(=O)c1cccnc1Cl)NCCc1ccc(F)cc1	.	-15%	.	.	.	.
Cc1cc(Cl)ccc1C(=O)C1CCCN(C(=O)c2cscn2)C1 (configuration not stated)	40%	-2%	-4%	-9	-2	?
Cc1sc2nc3c4ccccc4c(NCc4ccco4)nn3c(=O)c2c1C	59%	-1%	-6%	135*	73*	5.9µM*
COc1ccc(OC)c(N2Cc3cc(C)c(C)cc3C2)c1	2.9µM*	?	-18%	18	14*	.
O=C(CCCN1C(=O)C(c2ccccc2)Oc2cccnc21)NCc1ccccc1Cl (configuration not stated)	-3%	3%	-6%	-7	6	9%
COc1cc(NC(=O)C2CCCN(c3ncnc4c3nc3n4CCCCC3)C2)cc(OC)c1OC (configuration not stated)	?	2%	-9%	2	-3	13µM*
CCN(c1ccc(NC(=O)COC(=O)c2cccs2)cc1)C(C)C	.	3%	2%	20	38*	-1%
CCOC(=O)C1=C(C)NC(=S)NC1c1cccc(O)c1 (configuration not stated)	.	.	.	25	-9	.
Cc1ccc(-c2nc3cc(N)ccc3o2)cc1	124%	-5%	?	68*	25*	.
Cc1ccsc1C(=O)N/N=C/c1ccc2c(c1)OCO2	414%	-33%	-14%	78*	42*	413%
Cc1c(CCO)sc[n+]1CC(=O)OCCC12CC3CC(CC(C3)C1)C2	5.2µM*	-4%	-1%	1	-2	1µM*
CC(C)c1ccc(-c2nn(-c3ccccc3)cc2C(=O)NCC2CCCO2)cc1 (configuration not stated)	?	-6%	.	.	.	?
O=C1c2ccccc2OCOc2ccccc21	.	3%	-10%	-14	-2	6%
Cc1ccc(C2(C)NC(=O)N(CC(=O)NNC(=O)c3ccoc3C)C2=O)cc1 (configuration not stated)	2%	6%	.	.	.	16%
Cc1ccc(SCC(=O)OCC(=O)N(C)C2CCS(=O)(=O)C2)cc1C (configuration not stated)	11%	8%	.	.	.	9%
